Assay results: PubChem BioAssay (NCATS)
Records with an inconclusive call do not appear. Activity calls are given as the source filed them. The call rests on the fitted dose curve; in most records, active means well fitted cell-killing curve with a large enough effect; inconclusive means small, poorly fitted or top-dose-only effect, or effect the other way; inactive means no such curve, though single readings can be large or run the other way.

Assay: Quantitative highthroughput screen to assess conditional lethalithy of NOMO1 cells grown in Human Plasma-Like Medium with dialyzed fetal bovine serum (HPLM+ds) (AID 1963878); further: nearly all actives have a fitted effect of over 35% in size
Conditions: NOMO1 AML cells in HPLM+ds, CellTiter-Glo viability, 48 h; series mostly up to 45.8 µM; viability: at the top concentration
Excerpt: Assay Provider: Jason Cantor Ph.D.
Department of Biochemistry
University of Wisconsin-Madison, Madison, WI, USA
Chemical screening studies have identified drug sensitivities across hundreds of cancer cell lines but most putative therapeutics fail to translate. Discovery and development of drug candidates in models that more accurately reflect nutrient levels in human blood is a major challenge. Here we performed high-throughput screens in conventional versus Human Plasma-Like Medium (HPLM) to identify compounds that were "missed" when screening using the artificial culture condition. Sets of conditional anticancer compounds spanned phases of clinical development and included non-oncology drugs were assessed. […] We also traced conditional phenotypes for several chemotherapeutics to availability of HPLM-specific metabolites and confirmed others for compounds whose reported targets are encoded by nonessential genes. Our findings establish generalizable strategies for exploiting conditional lethality in HPLM to reveal therapeutic candidates and mechanisms of action in cancer cells.
Described herein are the results of each viability screens against three cell lines: NOMO1 (an acute myeloid leukemia cell line); P12-Ichikawa (a T-cell acute lymphoblastic leukemia); and SEM (a B-cell ALL). Each assay was screened using 3 different cell culture media: homemade human plasma-Like medium with 10% dialyzed fetal bovine serum (HPLM+ds); RPMI1640 with 10% untreated FBS and 5mM glucose (RPMI+s); and RPMI1640 with 10% dialyzed fetal bovine serum and 5 mM glucose (RPMI+ds).
PROTOCOL TABLE (as described by Inglese J, Shamu CE and Guy RK. 2007)
SEQUENCE No. (e.g., 1, 2, 3, etc.); […] (e.g., Cells, Incubation, Reagent, etc.); VALUE and DESCRIPTION.
1; Cells; 5 uL; white, solid bottom 1536-well Greiner assay plate.
2; Compounds; 23 nL; Kalypsis pin tool (Wako USA) equipped with a 1536-well pin head to transfer to the assay plates.
3; Incubation; 48 hours; 37C incubation.
4; Reagent; 3 uL; CellTiter Glo (Promega).
5; Incubation; 5 min, room temperature
6; Detection; Luminescence, Viewlux PerkinElmer.
NOTES (numbers refer to Sequence numbers above)
1. Briefly, 5 ul of cell reagent was dispensed using a Multidrop Combi Dispenser. The NOMO1 and SEM cells were plated at 500 cells/well and the P12-Ichikawa line at 1000 cells/well.
2. After seeding the cells, 23 nL of MIPE 4.1 library compounds (in DMSO) were added to each plate using a Kalypsys 1536 Pintool dispenser. Bortezomib at final concentration of […] and DMSO were added to each plate as positive and negative controls respectively. For each screen, MIPE 4.1 compounds were added over an eleven-point concentration range […] in 3-fold dilutions.
3. Each plate was covered with a stainless steel gasketed lid to prevent evaporation and incubated for 48 hour at 37C, 95% relative humidity, and 5% CO2.
4-5. Three microliter CellTilter-GloTM luminescent substrate mix (Promega) reagent was added to the assay plate and incubated at room temperature for 5 min.
6. The luminescence signal was measured using a ViewLux (PerkinElmer) multiplate reader with a 2 second exposure time per plate. Data for each compound were normalized as percent viability such that measurements for DMSO and the empty well controls in each plate were defined as 100% and 0%, respectively.
Potency means the concentration at half of the fitted maximal effect.

Compound	viability	Potency
CN1CCN(C(=O)O[C@H]2c3nccnc3C(=O)N2c2ccc(Cl)cn2)CC1	94.8% (inactive)	
Cc1[nH]nc2ccc(-c3cncc(OC[C@@H](N)Cc4c[nH]c5ccccc45)c3)cc12		526 nM (active)
O=C(O)c1nn(Cc2ccc(Cl)cc2Cl)c2ccccc12	82.9% (inactive)	
CCOc1ccccc1-n1c(C(C)N2CCN(C(=O)COc3ccc(Cl)cc3)CC2)nc2ccccc2c1=O (stereo not given)		741 nM (active)
CC(C)CC(N(C)C)C1(c2ccc(Cl)cc2)CCC1 (stereo not given)	91% (inactive)	
COc1ccc(C(=O)c2c(C)n(CCN3CCOCC3)c3ccccc23)cc1	87.4% (inactive)	
CNCC(O)c1ccc(O)cc1 (stereo not given)	106% (inactive)	
C[C@]12COC(=O)C[C@@H]1CC[C@@H]1[C@H]2CC[C@@]2(C)[C@H]1CC[C@]2(C)O	82.9% (inactive)	
C[C@]12CC[C@H]3[C@@H](CCC4=CC(=O)CC[C@@]43C)[C@H]1CC[C@H]2O	106% (inactive)	
CN(C)CCN(C)CCc1ccc(Cl)c(Cl)c1	93.5% (inactive)	
CC(=Cc1csc(C)n1)[C@@H]1C[C@H]2O[C@@H]2CCC[C@H](C)[C@@H](O)[C@@H](C)C(=O)C(C)(C)[C@@H](O)CC(=O)O1	26.9% (inactive)	
CCNC(=O)CC1N=C(c2ccc(Cl)cc2)c2cc(OC)ccc2-n2c(C)nnc21 (stereo not given)	72.7% (inactive)	
N[C@@H](Cc1ccc(N(CCCl)CCCl)cc1)C(=O)O		7430 nM (active)
CC(C)N(CCNC(=O)CN1CCCC1=O)C(C)C	100% (inactive)	
CC1=C2C[C@@H]3[C@@H](CC=C4C[C@@H](O)CC[C@@]43C)[C@@H]2CC[C@]12O[C@H]1C[C@H](C)CN[C@H]1[C@H]2C	80.4% (inactive)	
NCC1(CC(=O)O)CCCCC1	81.8% (inactive)	
CC(=Cc1csc(C)n1)[C@@H]1C[C@H]2O[C@]2(C)CCC[C@H](C)[C@@H](O)[C@@H](C)C(=O)C(C)(C)[C@@H](O)CC(=O)O1	27.6% (inactive)	
C[C@@H]1[C@H](O)[C@@H](C)C=CC=CCCC=CC=CC=CC=C[C@H](O[C@H]2O[C@@H](C)[C@H](O)[C@@H](N)[C@@H]2O)CC2O[C@](O)(C[C@@H](O)[C@H](O)CC[C@@H](O)C[C@@H](O)C[C@@H](O)CC(=O)O[C@H]1C)C[C@H](O)[C@H]2C(=O)O	106% (inactive)	
Cc1cccc(C)c1NC(=O)CN1CCCC1=O	101% (inactive)	
CC(C)C[C@H](CN)CC(=O)O	97.5% (inactive)	

Compound	viability	Potency
CCOP(=O)(OCC)C(C)NC(=O)N(CCCl)N=O (stereo not given)	117% (inactive)	
COC[C@@H](NC(C)=O)C(=O)NCc1ccccc1		18700 nM (active)
C[C@]12CCC(=O)C(O)=C1CC[C@@H]1[C@H]3CCC(=O)[C@@]3(C)CC[C@@H]12	84.6% (inactive)	
CC(C)(C)c1cc(C=C(C#N)C#N)cc(Br)c1O	84.4% (inactive)	
CCOC(=O)c1c(C(C#N)=CN)c2ccc(Cl)c(Cl)c2n1C	112% (inactive)	
C[C@@]12OC(=O)[C@]1([C@@H](O)[C@@H]1C=CCCC1)NC(=O)[C@H]2CCCl		166 nM (active)
COC1=CC(C)=C[C@@H](C)[C@@H](O)[C@@H](C)CC(C)=CC=C[C@H](OC)[C@H]([C@@H](C)[C@@H](O)[C@H](C)[C@@]2(O)C[C@@H](O)[C@H](C)[C@@H](C(C)C)O2)OC1=O		66.2 nM (active)
O=C(NCC1CCOCC1)c1cnc(Nc2ccc(Cl)cc2Cl)nc1C(F)(F)F	102% (inactive)	
CCCC[N+]1(C)[C@H]2CC(OC(=O)[C@H](CO)c3ccccc3)C[C@H]1[C@H]1O[C@H]12 (stereo not given in full)		11800 nM (active)
C[C@]12CC[C@@H]3c4ccc(OC(=O)N(CCCl)CCCl)cc4CC[C@H]3[C@@H]1CC[C@@H]2OP(=O)(O)O		18700 nM (active)
COc1ccc2c(c1OC)CN1CCc3cc4c(cc3C1C2)OCO4 (stereo not given)		1480 nM (active)
CNC(=O)c1ccc(N2C(=S)N(c3ccc(C#N)c(C(F)(F)F)c3)C(=O)C23CCC3)cc1F	110% (inactive)	
CCN1C[C@]2(OC(=O)c3ccccc3NC(C)=O)CC[C@H](OC)[C@@]34[C@H]5CC6[C@@H](OC)C[C@](O)(C(C[C@@H]23)[C@@H]14)[C@@]5(O)[C@@H]6OC	104% (inactive)	
C[C@](O)(CS(=O)(=O)c1ccc(F)cc1)C(=O)Nc1ccc(C#N)c(C(F)(F)F)c1	114% (inactive)	
Cn1c(CCCC(=O)O)nc2cc(N(CCCl)CCCl)ccc21	104% (inactive)	
Cc1sc2c(c1C)C(c1ccc(Cl)cc1)=N[C@@H](CC(=O)OC(C)(C)C)c1nnc(C)n1-2		418 nM (active)
C[C@]12CC[C@H]3[C@@H](CCC4=CC(=O)CC[C@@]43C)[C@H]1CC[C@H]2OC(=O)CCC1CCCC1	101% (inactive)	
COc1ccc(CC2NCCc3cc(OC)c(OC)cc32)cc1OC (stereo not given)	101% (inactive)	
Cn1cc(C2=C(c3cn(C4CCN(Cc5ccccn5)CC4)c4ccccc34)C(=O)NC2=O)c2ccccc21	115% (inactive)	
C[C@]12CCC(=O)C=C1CC[C@@H]1[C@H]3CC[C@](C)(O)[C@@]3(C)CC[C@@H]12	93.9% [at 92.2 µM] (inactive)	
